# Activity calls are given as the source filed them.
# What was measured:
# [1] = small molecules captured by biotinylated probe aFSTL3 – biochemical, small-molecule microarray, fluorescence 635/667, stem cell growth factor project, primary screen (AID 1064); conditions: higher = more signal;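 note: measures binding of the biotinylated anti-FSTL3 antibody to printed compounds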
# [2] = binders from COS7 lysate, DM2A8 probe, primary screen, torsin A project, cell lysate, small-molecule microarray, fluorescence 635/667 (AID 1065); conditions: higher = more signal, COS7 lysate expressing mutant human TOR1A
# [3] = small molecules captured by biotinylated probe aFGF2 – biochemical, small-molecule microarray, fluorescence 635/667, stem cell growth factor project, primary screen (AID 1067); conditions: higher = more signal;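 note: measures binding of biotinylated aFGF2 protein to printed compounds on slides; z-score merges feature fluorescence and signal-to-noise across triplicate slides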
# [4] = small molecules captured by biotinylated probe aFGF10 – biochemical, small-molecule microarray, fluorescence 635/667, stem cell growth factor project, primary screen (AID 1071); conditions: higher = more signal;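 note: score merges 667 nm spot intensity and signal to noise from triplicate slides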
# [5] = target: Neurogenic locus notch homolog protein 2 (Homo sapiens) (UniProt Q04721); test: small molecules binding Notch2 protein – biochemical, small-molecule microarray, 635 nm fluorescence, stem cell growth factors, primary screen (AID 1073); conditions: higher = more signal
# [6] = target: Pro-neuregulin-1, membrane-bound isoform (Homo sapiens) (UniProt Q02297); test: small molecules binding neuregulin-1 protein – biochemical, small-molecule microarray, fluorescence 635/667, psychiatric disease protein project, primary screen (AID 1075); conditions: NRG1 binding, 635 nm fluorescence, higher = more signal;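 note: score combines 667 nm spot fluorescence with signal to noise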
# Sequence of Pro-neuregulin-1, membrane-bound isoform (Homo sapiens) (Q02297 whole entry, looked up, the tested form may be a part, canonical isoform): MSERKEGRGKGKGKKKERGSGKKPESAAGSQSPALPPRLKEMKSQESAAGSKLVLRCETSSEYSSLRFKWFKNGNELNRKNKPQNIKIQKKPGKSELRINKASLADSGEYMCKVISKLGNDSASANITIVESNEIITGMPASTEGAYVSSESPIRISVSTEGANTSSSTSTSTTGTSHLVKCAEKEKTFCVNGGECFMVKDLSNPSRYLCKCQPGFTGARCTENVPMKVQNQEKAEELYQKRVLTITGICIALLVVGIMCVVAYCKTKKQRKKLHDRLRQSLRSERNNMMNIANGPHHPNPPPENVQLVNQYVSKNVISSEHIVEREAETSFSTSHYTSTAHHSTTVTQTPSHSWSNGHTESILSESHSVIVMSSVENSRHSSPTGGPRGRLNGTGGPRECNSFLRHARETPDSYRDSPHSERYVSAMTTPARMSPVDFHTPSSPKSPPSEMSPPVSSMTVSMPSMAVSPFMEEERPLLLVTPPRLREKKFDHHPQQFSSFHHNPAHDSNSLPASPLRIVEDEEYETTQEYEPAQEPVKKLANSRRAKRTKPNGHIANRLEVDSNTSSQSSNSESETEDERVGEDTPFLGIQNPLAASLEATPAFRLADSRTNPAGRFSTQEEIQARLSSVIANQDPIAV
# [7] = test system: Neuregulin-1 EGF-like domain; test: small molecules binding NRG1 EGF domain – biochemical, small-molecule microarray, 635 nm fluorescence, primary screen (AID 1081); conditions: higher = more signal;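 note: binding of the protein to compounds printed on small-molecule microarray slides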
# [8] = FRG1 expression reporter modulators in myotubes – cell-based, C2C12 myotubes, firefly/Renilla luciferase, luminescence, FRG1 inhibition for FSHD, primary screen (AID 1084); conditions: FRG1 promoter luciferase, higher = more signal, called active from +8 up or from −8 down
# [9] = small molecules captured by biotinylated probe aFST – biochemical, small-molecule microarray, fluorescence 635/667, stem cell growth factor project, primary screen (AID 1086); conditions: higher = more signal;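 note: score merges 667 nm fluorescence with signal-to-noise of each printed compound spot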
# [10] = binders of probe aHhip on microarray, primary screen, stem cell growth factor project, biochemical, small-molecule microarray, fluorescence 635/667 (AID 1087); conditions: higher = more signal;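 note: score merges spot fluorescence at 667nm with spot signal to noise ratio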
# [11] = test system: PRMT1 (protein arginine N-methyltransferase 1); test: small molecules binding arginine methyltransferase PRMT1 – biochemical, small-molecule microarray, 635 nm fluorescence, primary screen (AID 1088); conditions: higher = more signal;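 note: binding of Prmt1 protein to compounds spotted on small-molecule microarray slides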
# [12] = growth effects on S. cerevisiae YJM789 – YJM789 clinical isolate, OD600, 24 h, basal, primary screen (AID 1089); conditions: higher = more signal, called active from +8 up or from −8 down;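 note: growth of clinical yeast isolate S. cerevisiae YJM 789 seeded 1000 cells per well; test concentration not given here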
# [13] = S. pombe growth modifiers, basal conditions – strain 972, OD600, 24 h, no modulator, primary screen (AID 1090);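 note: basal condition with compound alone and no growth modifier present; test concentration not given here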; conditions: S. pombe 972 growth, higher = more signal, called active from +8 up or from −8 down
# [14] = budding yeast growth modifiers under rapamycin – strain BY4716, OD600, 96 h, primary screen (AID 1091); note: test concentration not given here; conditions: S. cerevisiae BY4716 + rapamycin, higher = more signal, called active from +8 up or from −8 down
# [15] = target: Torsin-1A-interacting protein 2 (Homo sapiens) (UniProt Q8NFQ8); test: small molecules binding lysate-expressed LULL1 – cell lysate, human LULL1 lysate, 635/667 nm fluorescence, primary screen (AID 1092); conditions: small-molecule microarray, hLULL1 lysate binding, 635 nm fluorescence; higher = more signal;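 note: probe is lysate of COS7 cells overexpressing human LULL1; score merges per-feature 667 nm fluorescence with signal-to-noise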
# Sequence of Torsin-1A-interacting protein 2 (Homo sapiens) (Q8NFQ8 whole entry, looked up): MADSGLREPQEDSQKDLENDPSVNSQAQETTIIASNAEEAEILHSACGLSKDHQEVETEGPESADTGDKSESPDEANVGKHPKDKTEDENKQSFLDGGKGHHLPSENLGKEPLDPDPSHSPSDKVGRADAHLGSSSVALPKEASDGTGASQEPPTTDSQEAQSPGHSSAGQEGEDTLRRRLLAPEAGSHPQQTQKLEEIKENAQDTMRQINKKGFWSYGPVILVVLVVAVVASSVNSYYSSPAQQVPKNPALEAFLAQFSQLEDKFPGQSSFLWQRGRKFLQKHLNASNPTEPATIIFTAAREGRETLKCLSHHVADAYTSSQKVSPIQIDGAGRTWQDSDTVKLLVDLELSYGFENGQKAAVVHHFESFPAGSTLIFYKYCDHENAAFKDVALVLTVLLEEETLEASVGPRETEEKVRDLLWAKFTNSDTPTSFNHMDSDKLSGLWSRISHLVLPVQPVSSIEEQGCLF
# [16] = optical density change of DRC41 E. coli – strain DRC41, OD650, 24 h, E. coli filamentation project, primary screen (AID 1093);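 note: MC1000 strain lacking acrAB efflux and sulA so SOS filamentation is blocked; test concentration not given here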; conditions: E. coli DRC41 growth, higher = more signal, called active from +8 up or from −8 down
# [17] = probe aLefty2 binding to arrayed compounds – biochemical, biotinylated probe, 635/667 nm fluorescence, primary screen (AID 1094); conditions: small-molecule microarray, higher = more signal;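 note: score merges spot fluorescence near 667 nm with spot signal-to-noise ratio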
# [18] = test system: Noggin (protein binding on small-molecule microarray); test: small molecules binding Noggin protein – biochemical, 635/667 nm fluorescence, primary screen (AID 1095); conditions: 635 nm fluorescence, higher = more signal;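 note: score merges 667 nm feature fluorescence with signal to noise over triplicate slides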
# [19] = target: Neurogenic locus notch homolog protein 3 (Homo sapiens) (UniProt Q9UM47); test: small molecules binding NOTCH3 protein – biochemical, 635/667 nm fluorescence, primary screen (AID 1096); conditions: small-molecule microarray, 635 nm fluorescence, higher = more signal
# Sequence of Neurogenic locus notch homolog protein 3 (Homo sapiens) (Q9UM47 whole entry, looked up): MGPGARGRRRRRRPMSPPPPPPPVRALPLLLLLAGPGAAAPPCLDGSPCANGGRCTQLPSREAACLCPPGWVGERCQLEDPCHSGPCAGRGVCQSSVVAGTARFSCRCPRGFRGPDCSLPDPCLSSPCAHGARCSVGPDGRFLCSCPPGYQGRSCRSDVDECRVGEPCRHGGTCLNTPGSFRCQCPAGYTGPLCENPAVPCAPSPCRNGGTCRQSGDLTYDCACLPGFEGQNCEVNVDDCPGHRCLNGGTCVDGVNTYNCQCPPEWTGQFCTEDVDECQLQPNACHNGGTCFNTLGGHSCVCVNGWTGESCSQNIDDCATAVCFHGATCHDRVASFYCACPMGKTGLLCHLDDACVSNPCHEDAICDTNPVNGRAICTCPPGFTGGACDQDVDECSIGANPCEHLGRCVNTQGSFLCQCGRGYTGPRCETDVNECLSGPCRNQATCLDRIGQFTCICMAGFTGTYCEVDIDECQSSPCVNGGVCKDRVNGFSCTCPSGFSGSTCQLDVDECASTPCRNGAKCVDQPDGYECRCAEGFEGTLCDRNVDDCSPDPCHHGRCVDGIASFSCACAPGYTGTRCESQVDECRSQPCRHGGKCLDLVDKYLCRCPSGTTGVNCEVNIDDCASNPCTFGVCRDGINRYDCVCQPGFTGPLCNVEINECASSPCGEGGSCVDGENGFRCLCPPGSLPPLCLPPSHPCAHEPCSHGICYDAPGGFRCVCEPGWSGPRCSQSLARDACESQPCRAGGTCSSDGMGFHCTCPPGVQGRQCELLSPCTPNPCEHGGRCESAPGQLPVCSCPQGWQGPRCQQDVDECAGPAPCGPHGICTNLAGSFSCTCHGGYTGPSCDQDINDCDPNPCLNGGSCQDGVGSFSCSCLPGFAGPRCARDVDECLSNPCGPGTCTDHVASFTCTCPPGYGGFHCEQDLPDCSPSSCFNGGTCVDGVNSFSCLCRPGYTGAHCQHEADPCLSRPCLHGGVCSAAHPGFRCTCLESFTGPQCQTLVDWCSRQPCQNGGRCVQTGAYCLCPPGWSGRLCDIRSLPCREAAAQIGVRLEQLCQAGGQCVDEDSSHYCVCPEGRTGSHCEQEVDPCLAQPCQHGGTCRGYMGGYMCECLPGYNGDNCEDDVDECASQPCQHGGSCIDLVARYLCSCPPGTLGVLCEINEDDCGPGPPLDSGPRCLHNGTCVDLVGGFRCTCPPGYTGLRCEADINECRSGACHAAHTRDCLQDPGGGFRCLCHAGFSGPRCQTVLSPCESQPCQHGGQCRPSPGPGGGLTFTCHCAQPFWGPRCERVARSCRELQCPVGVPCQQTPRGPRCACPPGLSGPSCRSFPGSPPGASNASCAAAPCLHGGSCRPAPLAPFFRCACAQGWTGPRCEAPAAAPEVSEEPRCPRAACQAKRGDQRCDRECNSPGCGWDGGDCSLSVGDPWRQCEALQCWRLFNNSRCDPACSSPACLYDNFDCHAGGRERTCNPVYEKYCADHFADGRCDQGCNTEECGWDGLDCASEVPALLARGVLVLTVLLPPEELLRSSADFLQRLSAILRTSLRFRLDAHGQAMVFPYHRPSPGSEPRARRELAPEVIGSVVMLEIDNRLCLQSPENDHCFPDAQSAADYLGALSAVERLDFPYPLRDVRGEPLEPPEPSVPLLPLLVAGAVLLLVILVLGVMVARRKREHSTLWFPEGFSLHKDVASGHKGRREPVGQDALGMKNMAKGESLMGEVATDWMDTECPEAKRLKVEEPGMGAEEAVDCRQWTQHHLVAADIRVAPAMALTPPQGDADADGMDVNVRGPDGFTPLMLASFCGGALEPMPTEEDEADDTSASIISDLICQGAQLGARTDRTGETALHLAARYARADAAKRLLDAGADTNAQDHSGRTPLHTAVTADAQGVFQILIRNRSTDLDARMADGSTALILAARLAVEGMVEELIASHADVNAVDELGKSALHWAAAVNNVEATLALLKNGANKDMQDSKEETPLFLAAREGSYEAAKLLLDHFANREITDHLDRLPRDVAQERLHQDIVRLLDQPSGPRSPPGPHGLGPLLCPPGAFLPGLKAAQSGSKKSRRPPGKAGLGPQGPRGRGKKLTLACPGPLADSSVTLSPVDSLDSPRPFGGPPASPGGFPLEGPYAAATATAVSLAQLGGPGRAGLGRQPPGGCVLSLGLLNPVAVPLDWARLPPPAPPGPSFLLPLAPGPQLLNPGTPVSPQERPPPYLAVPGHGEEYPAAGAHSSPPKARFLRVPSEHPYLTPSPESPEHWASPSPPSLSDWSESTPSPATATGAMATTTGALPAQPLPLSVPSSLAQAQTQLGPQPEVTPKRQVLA
# [20] = probe aEGFR binding to arrayed compounds – biochemical, biotinylated probe, 635/667 nm fluorescence, primary screen (AID 1097); conditions: small-molecule microarray, higher = more signal;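 note: probe is a biotinylated anti-EGFR antibody binding compounds printed on slides; score combines fluorescence near 667 nm and signal to noise of each spot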
SMILES,composite z-score [1],composite z-score [2],composite z-score [3],composite z-score [4],composite z-score [5],composite z-score [6],composite z-score [7],z-score [8],composite z-score [9],composite z-score [10],composite z-score [11],z-score [12],z-score [13],z-score [14],composite z-score [15],z-score [16],composite z-score [17],composite z-score [18],composite z-score [19],composite z-score [20]
C=CCOC(=O)[C@H]1[C@@H]2C(=O)O[C@@H](c3ccccc3)[C@@H](c3ccccc3)N2[C@@H](c2ccc(OCCOC(=O)[C@@H]3C[C@@H]4C(=O)N5CCC[C@H]5C(=O)N4[C@@H]3c3ccc(O)cc3)cc2)[C@]12C(=O)Nc1ccc(I)cc12,0.011,-0.123,-0.201,0.126,0.344,0.929,0.718,0.308 (inactive),-0.0935,-0.367,1.42,0.882 (inactive),0.25 (inactive),2.77 (inactive),1.03,-0.333 (inactive),-0.138,0.674,0.169,-0.194
C=C(COC)C(=O)CC[C@@H](OC(=O)c1cccnc1)c1ccc(OCCO)cc1,0.193,0.112,-0.172,0.182,1.02,0.403,1.49,-1.32 (inactive),0.343,-0.0237,1.2,-10.9 (active),-20.4 (active),-3.62 (inactive),0.204,-0.653 (inactive),0.0047,0.992,0.431,0.167
COc1ccc(-c2cc3c(c(CCc4ccccc4)n2)[Si](C(C)C)(C(C)C)OC3)cn1,-0.33,0.239,-0.0537,0.0473,0.247,-0.352,0.197,0.943 (inactive),0.21,0.113,-0.876,0.275 (inactive),-0.726 (inactive),0.333 (inactive),0.781,-0.43 (inactive),-0.248,0.325,0.312,-0.0828
O=C1O[C@H](c2ccccc2)[C@H](c2ccccc2)N2[C@H]1[C@@H](C(=O)Nc1nc3ccccc3s1)[C@]1(C(=O)Nc3ccccc31)[C@H]2c1ccc(OCCO)cc1,-0.401,0.292,-0.0734,0.452,1.31,1.29,1.11,3.35 (inactive),0.778,0.0854,1.31,1.48 (inactive),1.95 (inactive),3.31 (inactive),1.96,0.0528 (inactive),-0.0446,1.5,1.05,0.0162
[N-]=[N+]=NCc1ccccc1[C@H]1OC(c2ccc(OCCCO)cc2)=N[C@@]1(CCS(=O)(=O)c1ccccc1)C(=O)N1CCCCC1,0.974,1.28,0.248,0.4,1.51,1.79,1.33,0.225 (inactive),1.42,-0.191,1.55,0.341 (inactive),-0.0527 (inactive),3.75 (inactive),3.34,-0.334 (inactive),0.574,0.876,0.992,0.283
CCOC(=O)C1=CC[C@@H](c2cccc(Cl)c2)N(S(=O)(=O)c2ccc(C)cc2)C1,0.432,0.627,0.067,0.336,0.0142,1.31,1.2,-2.76 (inactive),0.329,-0.0994,0.335,-1.89 (inactive),-0.0856 (inactive),0.311 (inactive),2.54,-0.363 (inactive),0.0771,0.0745,0.126,-0.0803
COC(=O)[C@@]1(Cc2ccc(OC)cc2)[C@@H]2C(=CC(=O)[C@H]2CC(=O)C(=O)N(C)C)CN1C(=O)c1ccccc1,0.928,-0.262,0.0921,0.582,1.77,1.39,1.18,1.46 (inactive),1.97,0.177,0.464,0.244 (inactive),0.693 (inactive),2.88 (inactive),3.54,-1.08 (inactive),0.413,-0.343,1.03,0.0364
COc1cc(OC)c(C(O)C2C=CC3C(=O)N(C)C(=O)C3N2NC(=O)OC(C)(C)C)cc1Br (stereo not given),0.411,-0.381,0.232,0.843,1.76,1.85,1.37,-0.612 (inactive),1.84,0.0522,1.54,0.24 (inactive),-0.324 (inactive),0.828 (inactive),3.39,-0.188 (inactive),0.368,0.137,1.02,0.128
C=CC[C@]1(C(=O)NCCN2CCOCC2)N=C(c2ccc(OCCCO)cc2)O[C@H]1c1ccccc1CN=[N+]=[N-],0.442,1.46,-0.0078,0.333,0.837,0.849,1.23,1.81 (inactive),0.171,0.0338,1.4,-0.0011 (inactive),-1.77 (inactive),-0.744 (inactive),1.64,1.23 (inactive),0.298,0.641,-1.35,0.159
CN(C)C(=O)C1N=C(c2ccc(OCCCO)cc2)N(c2ccccc2)O1 (stereo not given),-0.135,0.18,0.0097,0.929,1.19,0.869,1.39,4.85 (inactive),0.514,0.107,1.56,-0.0944 (inactive),-1.17 (inactive),-0.582 (inactive),1.72,1.15 (inactive),-0.244,1.41,1.05,0.123
